In PMC8384837, “Expanding the binding specificity for RNA recognition by a PUF domain” one finds binding signal data, which are given here for nine sequences.

Holding throughout (experiment): yeast three-hybrid, YBZ-1, SC-Leu-His + 0.5 mM 3-AT, 4 days
What all share (details): tags: N-Gal4 AD-HA kept; label: inside an RPR1-promoter hybrid RNA with tandem MS2 sites; ssRNA

One assay concerns the target PUM1 PUF domain R8-RFE (Homo sapiens, UniProt Q14671 828-1176, N1122R;Y1123F;Q1126E). In a few lines:
(§1)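 The interaction score is the logarithmic change in variant frequency from input to selection. It uses log2, with a pseudocount of 1 for absent variants, and frequencies came from PCR-amplified, Illumina-sequenced repeat regions. The libraries were Pumilio-1 PUF domains randomized at the three base-contacting residues per repeat, co-expressed with matching RNA elements in strain YBZ-1 (LexA–MS2 coat fusion, HIS3 reporter). Plating lasted four days on SC-Leu (input) or SC-Leu-His + 0.5 mM 3-AT (selection).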

The target in the next assay is PUM1 PUF domain R8-NWE (Homo sapiens, UniProt Q14671 828-1176, Y1123W;Q1126E). In a few lines:
as §1

The target in the next assay is PUM1 PUF domain R8-PWY (Homo sapiens, UniProt Q14671 828-1176, N1122P;Y1123W;Q1126Y). In a few lines: as §1
Another assay concerns the target PUM1 PUF domain R8-YYR (Homo sapiens, UniProt Q14671 828-1176, N1122Y;Q1126R). The gist of the method:
as §1

The target in the next assay is PUM1 PUF domain R8-SYN (Homo sapiens, UniProt Q14671 828-1176, N1122S;Q1126N). The gist of the method:
as §1

The target of a further assay is PUM1 PUF domain R4-VRT (Homo sapiens, UniProt Q14671 828-1176, N971V;H972R;Q975T). The gist of the method: as §1
A further assay deals with PUM1 PUF domain R3-VRV (Homo sapiens, UniProt Q14671 828-1176, C935V;Q939V). The gist of the method:
as §1

The target of another assay is PUM1 PUF domain R3-SPW (Homo sapiens, UniProt Q14671 828-1176, C935S;R936P;Q939W). In a few lines:
as §1

For another assay, the target named is PUM1 PUF domain R3-SPD (Homo sapiens, UniProt Q14671 828-1176, C935S;R936P;Q939D). In a few lines:
as §1

For a further assay, the target named is PUM1 PUF domain R1-KTE (Homo sapiens, UniProt Q14671 828-1176, S863K;R864T;Q867E). The gist of the method:
as §1

The next assay addresses PUM1 PUF domain R5-RGT (Homo sapiens, UniProt Q14671 828-1176, C1007R;R1008G;Q1011T). The gist of the method:
as §1

A further assay concerns the target PUM1 PUF domain R3-YCD (Homo sapiens, UniProt Q14671 828-1176, C935Y;R936C;Q939D). The gist of the method:
as §1

A further assay has as its target PUM1 PUF domain R3-LSN (Homo sapiens, UniProt Q14671 828-1176, C935L;R936S;Q939N). In a few lines:
as §1

The target in the next assay is PUM1 PUF domain R3-TCD (Homo sapiens, UniProt Q14671 828-1176, C935T;R936C;Q939D). The gist of the method: as §1
A further assay deals with PUM1 PUF domain R7-RSL (Homo sapiens, UniProt Q14671 828-1176, S1079R;N1080S;E1083L). In a few lines: as §1
In a further assay the target is PUM1 PUF domain R7-RGL (Homo sapiens, UniProt Q14671 828-1176, S1079R;N1080G;E1083L). In a few lines: as §1
The next assay concerns the target PUM1 PUF domain R2-VYL (Homo sapiens, UniProt Q14671 828-1176, N899V;Q903L). In a few lines: as §1

Chain of PUM1 PUF domain R7-RSL (Q14671 828-1176 S1079R/N1080S/E1083L): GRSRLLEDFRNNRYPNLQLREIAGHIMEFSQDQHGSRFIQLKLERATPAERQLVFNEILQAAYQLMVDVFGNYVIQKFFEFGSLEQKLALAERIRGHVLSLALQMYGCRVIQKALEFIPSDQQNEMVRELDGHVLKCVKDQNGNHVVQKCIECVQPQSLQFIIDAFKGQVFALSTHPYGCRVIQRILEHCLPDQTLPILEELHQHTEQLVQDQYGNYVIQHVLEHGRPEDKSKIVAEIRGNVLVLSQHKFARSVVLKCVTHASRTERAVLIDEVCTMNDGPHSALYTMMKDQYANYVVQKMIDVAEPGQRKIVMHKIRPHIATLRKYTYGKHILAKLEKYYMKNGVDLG
Chain of PUM1 PUF domain R8-YYR (Q14671 828-1176 N1122Y/Q1126R): as the sequence (Q14671 828-1176 S1079R/N1080S/E1083L) above, with R252S, S253N, L256E, N295Y, Q299R counted along it
Chain of PUM1 PUF domain R8-RFE (Q14671 828-1176 N1122R/Y1123F/Q1126E): as the sequence (Q14671 828-1176 S1079R/N1080S/E1083L) above, with R252S, S253N, L256E, N295R, Y296F, Q299E counted along it
Chain of PUM1 PUF domain R8-NWE (Q14671 828-1176 Y1123W/Q1126E): as the sequence (Q14671 828-1176 S1079R/N1080S/E1083L) above, with R252S, S253N, L256E, Y296W, Q299E counted along it
Chain of PUM1 PUF domain R3-LSN (Q14671 828-1176 C935L/R936S/Q939N): as the sequence (Q14671 828-1176 S1079R/N1080S/E1083L) above, with C108L, R109S, Q112N, R252S, S253N, L256E counted along it
Chain of PUM1 PUF domain R7-RGL (Q14671 828-1176 S1079R/N1080G/E1083L): as the sequence (Q14671 828-1176 S1079R/N1080S/E1083L) above, with S253G counted along it
Chain of PUM1 PUF domain R3-SPW (Q14671 828-1176 C935S/R936P/Q939W): as the sequence (Q14671 828-1176 S1079R/N1080S/E1083L) above, with C108S, R109P, Q112W, R252S, S253N, L256E counted along it
Chain of PUM1 PUF domain R3-VRV (Q14671 828-1176 C935V/Q939V): as the sequence (Q14671 828-1176 S1079R/N1080S/E1083L) above, with C108V, Q112V, R252S, S253N, L256E counted along it
Chain of PUM1 PUF domain R8-SYN (Q14671 828-1176 N1122S/Q1126N): as the sequence (Q14671 828-1176 S1079R/N1080S/E1083L) above, with R252S, S253N, L256E, N295S, Q299N counted along it
Chain of PUM1 PUF domain R4-VRT (Q14671 828-1176 N971V/H972R/Q975T): as the sequence (Q14671 828-1176 S1079R/N1080S/E1083L) above, with N144V, H145R, Q148T, R252S, S253N, L256E counted along it
Chain of PUM1 PUF domain R3-SPD (Q14671 828-1176 C935S/R936P/Q939D): as the sequence (Q14671 828-1176 S1079R/N1080S/E1083L) above, with C108S, R109P, Q112D, R252S, S253N, L256E counted along it
Chain of PUM1 PUF domain R3-YCD (Q14671 828-1176 C935Y/R936C/Q939D): as the sequence (Q14671 828-1176 S1079R/N1080S/E1083L) above, with C108Y, R109C, Q112D, R252S, S253N, L256E counted along it
Chain of PUM1 PUF domain R8-PWY (Q14671 828-1176 N1122P/Y1123W/Q1126Y): as the sequence (Q14671 828-1176 S1079R/N1080S/E1083L) above, with R252S, S253N, L256E, N295P, Y296W, Q299Y counted along it
Chain of PUM1 PUF domain R3-TCD (Q14671 828-1176 C935T/R936C/Q939D): as the sequence (Q14671 828-1176 S1079R/N1080S/E1083L) above, with C108T, R109C, Q112D, R252S, S253N, L256E counted along it
Chain of PUM1 PUF domain R1-KTE (Q14671 828-1176 S863K/R864T/Q867E): as the sequence (Q14671 828-1176 S1079R/N1080S/E1083L) above, with S36K, R37T, Q40E, R252S, S253N, L256E counted along it
Chain of PUM1 PUF domain R5-RGT (Q14671 828-1176 C1007R/R1008G/Q1011T): as the sequence (Q14671 828-1176 S1079R/N1080S/E1083L) above, with C180R, R181G, Q184T, R252S, S253N, L256E counted along it
Chain of PUM1 PUF domain R2-VYL (Q14671 828-1176 N899V/Q903L): as the sequence (Q14671 828-1176 S1079R/N1080S/E1083L) above, with N72V, Q76L, R252S, S253N, L256E counted along it

In the case of “GGCUAGAACUAGUGGAUCCCCCGGCGCCCGGCGGCUCGAGCCCGGGUAAGCGUAAAUAGUCUGCAUGCCGCCGGGCGCCAUGCCUGCAGGUCGACUCUAGAAAACAUG”, the binding signal with PUM1 PUF domain R8-RFE is 3.87 log2 enrichment (interaction score); with PUM1 PUF domain R8-NWE it was 1.64 log2 enrichment (interaction score); in the assay with PUM1 PUF domain R8-PWY it was 2.57 log2 enrichment (interaction score); with PUM1 PUF domain R8-YYR it was 5.94 log2 enrichment (interaction score); in the assay with PUM1 PUF domain R8-SYN, 2.66 log2 enrichment (interaction score).

For “GGCUAGAACUAGUGGAUCCCCCGGCGCCCGGCGGCUCGAGCCCGGGUAAGUGUAAAUAGUCUGCAUGCCGCCGGGCGCCAUGCCUGCAGGUCGACUCUAGAAAACAUG”, the binding signal with PUM1 PUF domain R8-RFE was 2.4 log2 enrichment (interaction score); with PUM1 PUF domain R8-NWE, 2.9 log2 enrichment (interaction score); in the assay with PUM1 PUF domain R4-VRT, 4.25 log2 enrichment (interaction score); with PUM1 PUF domain R3-VRV, 3.29 log2 enrichment (interaction score); with PUM1 PUF domain R3-SPW, 3.13 log2 enrichment (interaction score); in the assay with PUM1 PUF domain R8-YYR, 5.34 log2 enrichment (interaction score). Also, the binding signal in the assay with PUM1 PUF domain R3-SPD was 3.36 log2 enrichment (interaction score).

On to “GGCUAGAACUAGUGGAUCCCCCGGCGCCCGGCGGCUCGAGCCCGGGUAAGUGUAAAUCGUCUGCAUGCCGCCGGGCGCCAUGCCUGCAGGUCGACUCUAGAAAACAUG”, for which the binding signal with PUM1 PUF domain R1-KTE is 4.3 log2 enrichment (interaction score).

“GGCUAGAACUAGUGGAUCCCCCGGCGCCCGGCGGCUCGAGCCCGGGUAAGUGUCAAUAGUCUGCAUGCCGCCGGGCGCCAUGCCUGCAGGUCGACUCUAGAAAACAUG”: the binding signal in the assay with PUM1 PUF domain R5-RGT is 5.24 log2 enrichment (interaction score).

With “GGCUAGAACUAGUGGAUCCCCCGGCGCCCGGCGGCUCGAGCCCGGGUAAGUGUAAGUAGUCUGCAUGCCGCCGGGCGCCAUGCCUGCAGGUCGACUCUAGAAAACAUG”, the binding signal in the assay with PUM1 PUF domain R3-YCD was 3.96 log2 enrichment (interaction score); in the assay with PUM1 PUF domain R3-LSN, 4.28 log2 enrichment (interaction score); with PUM1 PUF domain R3-TCD, 4.9 log2 enrichment (interaction score).

In the case of “GGCUAGAACUAGUGGAUCCCCCGGCGCCCGGCGGCUCGAGCCCGGGUAAGUCUAAAUAGUCUGCAUGCCGCCGGGCGCCAUGCCUGCAGGUCGACUCUAGAAAACAUG”, the results for the binding signal with PUM1 PUF domain R7-RSL and with PUM1 PUF domain R7-RGL were 2.11 log2 enrichment (interaction score) and 1.29 log2 enrichment (interaction score), respectively.

As to “GGCUAGAACUAGUGGAUCCCCCGGCGCCCGGCGGCUCGAGCCCGGGUAAGUUUAAAUAGUCUGCAUGCCGCCGGGCGCCAUGCCUGCAGGUCGACUCUAGAAAACAUG”, the figures for the binding signal with PUM1 PUF domain R7-RSL and with PUM1 PUF domain R7-RGL were 3.53 log2 enrichment (interaction score) and 3.07 log2 enrichment (interaction score), respectively.

For “GGCUAGAACUAGUGGAUCCCCCGGCGCCCGGCGGCUCGAGCCCGGGUAAGUGUAAUUAGUCUGCAUGCCGCCGGGCGCCAUGCCUGCAGGUCGACUCUAGAAAACAUG”, the binding signal with PUM1 PUF domain R3-LSN is 2.89 log2 enrichment (interaction score).

For the sequence “GGCUAGAACUAGUGGAUCCCCCGGCGCCCGGCGGCUCGAGCCCGGGUAAGUGUAAAAAGUCUGCAUGCCGCCGGGCGCCAUGCCUGCAGGUCGACUCUAGAAAACAUG”, the binding signal with PUM1 PUF domain R2-VYL is 2.41 log2 enrichment (interaction score).
